Screening data as filed in PubChem BioAssay.
JMJD2A Tudor inh – qHTS Assay for Inhibitors of JMJD2A-Tudor Domain | Lysine-specific demethylase 4A (Homo sapiens), O75164 | Potency, µM (titrated, usually from 114 µM), for the others: at the top dose activity change, negative = inhibition, usual class: inhibitors | 390,000 tested, 4.4% active | AlphaScreen JMJD2A-Tudor / H3K4me3 peptide binding; also: % is scaled to controls: 0 for no effect and ±100 for the full control effect; nearly all actives have a fitted effect of over 50% in size
BAZ2B inh – qHTS Assay for Inhibitors of BAZ2B; Bromodomain adjacent to zinc finger domain protein 2B (Homo sapiens), Q9UIF8; AlphaScreen BAZ2B-H3K14Ac peptide displacement; Potency, µM (top dose mostly 114 µM), without a hit: top-dose activity change, negative = inhibition, most hits filed as inhibitors; 360,000 tested, 4.4% active; AID 504333, 2011; also: % is scaled to controls: 0 for no effect and ±100 for the full control effect; nearly all actives have a fitted effect of over 60% in size
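In this displacement format the biotinylated H3(5-23) peptide acetylated at Lys14 serves as ligand at 50 nM, with BAZ2B at 50 nM in PBS pH 7.4 containing 0.01% Tween-20. Donor and acceptor beads are 10 ug/mL final.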
Sfp inh – qHTS Assay for Inhibitors of Bacillus subtilis Sfp phosphopantetheinyl transferase (PPTase); Potency, µM, for inactives: largest response in the series, negative = inhibition, usual class: inhibitors; 4'-phosphopantetheinyl transferase ffp (Bacillus subtilis), Q9F4F7; Biochemical Sfp PPTase activity, qHTS; 310,000 tested, 3.5% active;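 also: the enzyme is Sfp with the accession as filed and its product quenches rhodamine fluorescence; 0% = enzyme reaction without inhibitor and -100% = no enzyme wells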
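Step 1, compound plus 15 nM Sfp-PPTase, 15 min, room temperature. Step 2, add rhodamine-CoA (5 uM) and BHQ-2-YbbR (12.5 uM). Step 3, read 525/598 nm fluorescence at 0 and 30 min.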
L3MBTL1 block – qHTS Assay for the Inhibitors of L3MBTL1. Lethal(3)malignant brain tumor-like protein 1 (Homo sapiens), Q9Y468. AlphaScreen L3MBTL1–H3K9me1 peptide binding. Potency, µM (highest dose often 57.1 µM), for inactives: at the highest dose activity, negative = inhibition, hits mostly inhibitors. 230,000 tested, 0.66% active; also: % is scaled to controls: 0 for no effect and ±100 for the full control effect; nearly all actives have a fitted effect of over 60% in size
Target sequence (Q9Y468 whole entry, looked up): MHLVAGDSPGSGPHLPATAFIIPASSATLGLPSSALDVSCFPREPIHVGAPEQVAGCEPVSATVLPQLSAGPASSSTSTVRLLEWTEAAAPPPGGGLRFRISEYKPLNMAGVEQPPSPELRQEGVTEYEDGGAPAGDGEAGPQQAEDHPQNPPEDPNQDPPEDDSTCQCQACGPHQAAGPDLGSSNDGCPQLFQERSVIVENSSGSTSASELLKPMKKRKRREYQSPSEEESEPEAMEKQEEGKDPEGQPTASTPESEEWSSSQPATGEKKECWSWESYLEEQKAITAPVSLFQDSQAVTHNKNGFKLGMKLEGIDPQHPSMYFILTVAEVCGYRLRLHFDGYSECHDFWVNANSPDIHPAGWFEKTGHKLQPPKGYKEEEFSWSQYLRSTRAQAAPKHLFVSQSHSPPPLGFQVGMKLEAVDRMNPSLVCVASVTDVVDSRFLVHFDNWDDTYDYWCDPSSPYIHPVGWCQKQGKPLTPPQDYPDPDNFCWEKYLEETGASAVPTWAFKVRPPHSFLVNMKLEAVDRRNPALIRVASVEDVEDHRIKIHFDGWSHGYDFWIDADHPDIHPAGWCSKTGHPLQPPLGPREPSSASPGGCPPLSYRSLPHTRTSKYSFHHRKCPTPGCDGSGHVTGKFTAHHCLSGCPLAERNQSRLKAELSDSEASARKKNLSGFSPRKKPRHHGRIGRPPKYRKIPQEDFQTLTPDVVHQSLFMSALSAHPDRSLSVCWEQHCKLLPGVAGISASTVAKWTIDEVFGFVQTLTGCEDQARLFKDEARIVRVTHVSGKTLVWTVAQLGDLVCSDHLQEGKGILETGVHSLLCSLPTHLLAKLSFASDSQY
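AlphaScreen assay: L3MBTL1 (50 nM final) was preincubated 30 min at room temperature with biotinylated H3(1-15)K9me1 peptide (75 nM final), then 30 min with library compounds; streptavidin donor and nickel chelate acceptor beads (10 ug/mL final) added, 30 min dark.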
G9a inh – qHTS Assay for Inhibitors of Histone Lysine Methyltransferase G9a | G9a H3K9 monomethylation, AlphaScreen, 2 h | Potency, µM (top dose mostly 102 µM), without a hit: top-dose activity, negative = inhibition, actives largely listed as inhibitors | 350,000 tested, 8.8% active | Histone-lysine N-methyltransferase EHMT2 (Homo sapiens), Q96KQ7 | AID 504332, 2011; also: % is scaled to controls: 0 for no effect and ±100 for the full control effect; nearly all actives have a fitted effect of over 75% in size
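Signal arises when biotinylated H3K9 peptide, once monomethylated, bridges streptavidin donor and antibody-captured acceptor beads. Enzyme at 20 nM was preincubated 15 min with test compounds; peptide 500 nM and SAM 20 uM then reacted for 2 h.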
HP1b binding inh – HTS for Inhibitors of HP1-beta Chromodomain Interactions with Methylated Histone Tails | Chromobox protein homolog 1 (Homo sapiens), P83916 | AlphaScreen HP1-beta / biotin-H3K9me3 peptide binding | Potency, µM (top dose mostly 114 µM), for the others: at the highest dose activity change, negative = inhibition, usual class: inhibitors | 390,000 tested, 0.56% active | AID 540317, 2011; also: nearly all actives have a fitted effect of over 70% in size
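HP1-beta protein (50 nM final) preincubated 30 min at room temperature with biotinylated H3(1-18)K9me3 peptide (50 nM) in PBS pH 7.4, 0.01% Tween-20, then compound added for 30 min. AlphaScreen streptavidin donor/nickel chelate acceptor beads (10 ug/mL final), 30 min dark, luminescence read.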
Starred values were filed as active, the others as inactive; ? = inconclusive; . = not tested or not shown; [ ] = dose if it differs, or a comment. Sampled rows, rich in hits. Any-hit rate of the full collection: about 12%. Calls follow the shape of the dose curve; as a rule, active = well fitted curve in the direction sought with a large enough effect; inconclusive = small, poorly fitted or top-dose-only effect, or another doubt; inactive = no such curve, though single readings can be large; an effect the other way counts as inactive or inconclusive. Potency is read from the fitted curve at half-maximal effect.

SMILES | JMJD2A Tudor inh | BAZ2B inh | Sfp inh | L3MBTL1 block | G9a inh | HP1b binding inh
COc1ccc(NC(=O)CSc2nnc(NC(=O)c3ccco3)s2)cc1OC | -8% | -4% | -7% | . | . | 14%
c1ccc(NCc2ccncc2)cc1 | -7% | -5% | 10% | -1% | 18% | 30%
Cc1ccc(CNc2ccc(N3CCOCC3)cc2)cc1 | 45µM* | 32µM* | -21% | ? | 28µM* | ?
CCCN(CCC)C(=O)CC(c1ccccc1)c1ccco1 (centres undefined) | -6% | -26% | 45µM* | 33% | . | 33%
O=C(CSc1n[nH]c(-c2ccncc2)n1)c1cccc([N+](=O)[O-])c1 | -15% | -31% | ? | -3% | 22µM* | 27%
Cc1cc(=O)oc2cc(OCC(=O)Nc3nnc(C(C)C)s3)ccc12 | -15% | -9% | -3% | . | 45µM* | 16%
COc1cccc(-c2sc3ccc(OC)cc3c2-c2ccc(C(N)=O)cc2)c1 | -17% | 3% | . | -9% | 0%[0.501 µM] | 19%
CC(C)(C)NC(=O)CN(CC1CCCO1)C(=O)CNS(=O)(=O)c1ccc(F)cc1 (centres undefined) | -15% | 2% | 12% | . | 6% | -15%
COc1ccc(CCN2CN(S(=O)(=O)c3ccccc3)c3nc4ccccc4nc32)cc1OC | -2% | -37% | -5% | 1% | 32µM* | 15%
O=C(Nc1cccnc1)Nc1ccc(Cl)cc1Cl | ? | -19% | -11% | -9% | 50µM* | 42%
CC(C)NC(=O)CC1Nc2c3ccccc3nc(=S)n2C1=O (centres undefined) | -2% | -1% | ? | 11% | 17%[2.33 µM] | 54%
CCC(Sc1ccc2nnc(-c3cccnc3)n2n1)C(=O)O (centres undefined) | -45% | -6% | 11% | 5% | 50µM* | 23%
Cc1csc2nc(COc3ccccc3NC(=O)c3ccc(C(C)(C)C)cc3)cc(=O)n12 | -24% | 1% | . | . | -1%[59 µM] | 30%
CCOc1ccc2nc(NC(=S)N(C)C)sc2c1 | 13µM* | 35µM* | 40µM* | . | 1.6µM* | ?
CCOc1ccc(NS(=O)(=O)c2ccc(OCC)c3ncccc23)cc1 | -11% | -7% | -3% | . | 6% | 6%
CCOc1ccc(Nc2nc(-c3sc(N)nc3C)cs2)cc1 | 50µM* | 45µM* | -16% | -3% | 35µM* | ?
CC1=NN(c2ccccc2)C(=O)C1N=Nc1ccc(C)cc1 (centres undefined) | . | ? | 9% | . | ? | .
Cc1cc(C)cc(Oc2ccc(N)cc2)c1 | ? | ? | 4% | 21%[11.4 µM] | -51%[59 µM] | -25%
Cc1ccc(CNC(=O)c2ccc3c(c2)nc2n3CCCC2)cc1 | 1% | 2% | . | . | 10%[59 µM] | 25%[57 µM]
Cn1cnnc1SCC(=O)Nc1sc2c(c1C#N)CCCCC2 | -36% | -29% | 50µM* | -6% | 13µM* | -18%
CC(=O)c1ccc(/C=C/c2nc3ccccc3n2C)o1 | -3% | 12% | 50µM* | 25% | -7%[12.7 µM] | 21%
COc1ccc(-n2nc3c(N4CCCC(C(=O)NCc5ccc(C)cc5)C4)nnc(C)c3c2C)cc1 (centres undefined) | 56µM* | 50µM* | . | . | ? | 14%
Fc1cccc2sc(Nc3nc4c(F)cccc4s3)nc12 | -10% | -5% | 22% | -2% | 28%[59 µM] | 31%
O=C(NCc1ccccn1)C(=O)NCc1ccccn1 | -6% | 29% | 56µM* | . | -6% | 53%
CCCC(CCC)=NNc1ccc(S(=O)(=O)Nc2ccccc2OC)cc1[N+](=O)[O-] | 14µM* | 10µM* | -2% | ? | ? | 28µM*
